# SNCA expr inhib: SNCA gene expression inhibition. HEK-293 SNCA-luciferase knock-in, luminescence, 24 h. 140,000 tested, 0.17% active. Potency, µM (series often up to 57.2 µM), inactives show at the top dose activity change, negative = inhibition, actives largely listed as inhibitors;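 also: potency is read from the fitted curve at half-maximal effect; plate controls were DMSO cells for no effect and cell-free wells for full effect; nearly all actives have a fitted effect of over 45% in size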
# SNCA viab count: counter-screen for SNCA expression inhibitors: cell viability | HEK-293-SNCA-luc viability, GF-AFC fluorescence, 24 h | Potency, µM (top dose mostly 57.1 µM), for the others: top-dose activity change, negative = cytotoxicity, usual class: cytotoxic | 150,000 tested, 0.12% active;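 also: potency is read from the fitted curve at half-maximal effect; 0% = DMSO-treated cells and -100% = medium-only wells without cells; nearly all actives have a fitted effect of over 30% in size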
#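 Cytotoxicity counterscreen: after 24 h compound treatment of genome-edited SNCA-luciferase HEK-293 cells, live-cell protease substrate GF-AFC read by fluorescence after 30 min; activity scaled between DMSO (0%) and medium-only (-100%), curves Hill-fitted.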
# KDM5B inhibitor: inhibitors of human KDM5B histone demethylase. Q9UGL1. KDM5B demethylase, FDH-coupled NADH fluorescence (FDH is formaldehyde dehydrogenase). Potency, µM (highest dose often 57.7 µM), most hits filed as inhibitors. 220,000 tested, 2.6% active; also: potency is read from the fitted curve at half-maximal effect; 0% is about no effect; nearly all actives have a fitted effect of over 70% in size
# Target sequence (Q9UGL1 whole entry, looked up): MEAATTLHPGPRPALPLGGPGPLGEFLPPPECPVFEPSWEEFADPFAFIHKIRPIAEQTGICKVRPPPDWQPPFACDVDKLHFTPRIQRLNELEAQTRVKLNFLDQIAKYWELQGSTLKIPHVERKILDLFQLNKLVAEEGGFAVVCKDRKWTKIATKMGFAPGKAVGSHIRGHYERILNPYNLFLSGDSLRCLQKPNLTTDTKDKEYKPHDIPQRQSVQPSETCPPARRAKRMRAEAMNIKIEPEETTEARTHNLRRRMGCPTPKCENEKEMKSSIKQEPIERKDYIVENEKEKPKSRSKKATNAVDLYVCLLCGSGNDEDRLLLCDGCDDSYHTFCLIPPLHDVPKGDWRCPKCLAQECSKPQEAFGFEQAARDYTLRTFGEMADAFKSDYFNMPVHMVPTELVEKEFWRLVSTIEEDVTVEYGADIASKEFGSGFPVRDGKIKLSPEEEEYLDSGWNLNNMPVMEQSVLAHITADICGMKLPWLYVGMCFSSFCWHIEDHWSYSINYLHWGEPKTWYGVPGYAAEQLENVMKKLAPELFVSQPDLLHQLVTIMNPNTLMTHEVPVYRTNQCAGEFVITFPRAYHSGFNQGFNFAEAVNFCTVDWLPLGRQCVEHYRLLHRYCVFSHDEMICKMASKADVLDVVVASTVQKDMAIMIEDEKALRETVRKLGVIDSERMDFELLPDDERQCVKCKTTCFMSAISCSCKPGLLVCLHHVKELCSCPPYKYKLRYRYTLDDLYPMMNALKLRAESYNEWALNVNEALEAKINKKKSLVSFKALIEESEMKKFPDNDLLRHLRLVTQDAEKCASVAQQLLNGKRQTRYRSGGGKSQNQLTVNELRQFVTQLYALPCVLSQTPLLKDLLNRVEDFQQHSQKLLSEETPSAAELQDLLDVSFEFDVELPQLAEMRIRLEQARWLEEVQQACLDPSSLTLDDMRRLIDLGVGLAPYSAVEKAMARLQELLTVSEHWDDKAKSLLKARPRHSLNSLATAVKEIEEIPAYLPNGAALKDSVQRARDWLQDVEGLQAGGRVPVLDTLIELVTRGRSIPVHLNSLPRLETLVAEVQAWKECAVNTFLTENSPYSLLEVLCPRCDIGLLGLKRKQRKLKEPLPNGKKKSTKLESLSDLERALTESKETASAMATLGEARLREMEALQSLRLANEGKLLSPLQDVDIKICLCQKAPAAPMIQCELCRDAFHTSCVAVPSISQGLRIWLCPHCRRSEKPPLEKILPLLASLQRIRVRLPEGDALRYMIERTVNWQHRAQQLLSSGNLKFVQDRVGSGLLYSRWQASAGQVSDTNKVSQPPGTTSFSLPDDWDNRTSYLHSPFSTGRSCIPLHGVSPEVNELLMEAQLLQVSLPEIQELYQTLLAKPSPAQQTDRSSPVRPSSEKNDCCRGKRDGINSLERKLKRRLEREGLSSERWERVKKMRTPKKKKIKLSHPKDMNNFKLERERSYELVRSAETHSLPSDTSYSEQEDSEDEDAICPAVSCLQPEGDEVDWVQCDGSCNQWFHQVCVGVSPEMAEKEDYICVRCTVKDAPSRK
#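 Measured: NADH fluorescence change, 30 min, RT. System: KDM5BΔAP 200 nM final, H3K4me3 peptide, α-KG, Fe(II), ascorbate, NAD⁺ plus FDH, pH 7.5 HEPES. Compounds: titrated, 10 min pre-incubation with enzyme.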
# IP6K1 inhibitor: inhibitors of human IP6K1 | activity change, % (series mostly up to about 58 µM) | AID 1645851 | Q92551 | IP6K1 kinase, ADP-Glo luminescence, 2 h; stronger effect = lower value | 140,000 tested, 0.81% active; in the data active = activity change below about -25%; also: % is scaled to controls: 0 for no effect and ±100 for the full control effect
#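 ADP-Glo luminescence measures ADP made by human IP6K1 during a 2 h RT reaction with ATP/IP6 (mix at 1.3 mM/130 uM); top library doses 57.5 and 19.1 uM final.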
# An asterisk follows results filed as active; i = inactive; ? = inconclusive; . = no result shown; [ ] = another dose, or the depositor's remark. Compounds with a hit are over-represented: about 2.8% of the library has one in this group of screens. Unless noted, calls follow the shape of the dose curve; as a rule, active = well fitted curve in the direction sought with a large enough effect; inconclusive = small, poorly fitted or top-dose-only effect, or another doubt; inactive = no such curve, though single readings can be large; an effect the other way counts as inactive or inconclusive.
SMILES,SNCA expr inhib,SNCA viab count,KDM5B inhibitor,IP6K1 inhibitor
CCN1CC(CNc2nccc(-c3c(C)nn(C)c3C)n2)CC1=O (stereo not drawn),-17%,-8%,28µM*,8
COc1ccc(C(=O)N2C[C@@H]3C[C@H](C2)c2ccc(-c4ccc5ccccc5c4)c(=O)n2C3)cc1,-23%,-2%,28µM*,4
Cc1ccccc1-c1[nH]nc2ncc(-c3cccc(O)c3)nc12,-12%[87.6 µM],-18%[87.6 µM],?,4
O=C(NCC(F)F)c1nc2sccn2c1Br,36%[87.6 µM],-6%[87.6 µM],i,5
COc1cc(F)ccc1-c1nc(N2CCOCC2)cc2c1CN(CC1CC1)C2=O,-4%[87.6 µM],2%[87.6 µM],35µM*,13
O=C(NCC1CC1)c1cc(C2CC2)nc2onc(C3CCCNC3)c12 (stereo not drawn),36%,11%,89µM*,4
O=C(NC1CCN(Cc2cccc(-c3ccc(F)cc3F)c2)CC1)c1cccc(Cl)c1,.,.,.,5
CC(C)=CCC1(CO)CCCN(CC(=O)N2CCCCCC2)C1 (stereo not drawn),8%,-2%,i,-6
COc1ccccc1-c1nc2cnccn2c1NCCC(=O)Nc1ccc2c(c1)OCO2,-1%,?,28µM*,1
CN(C)c1ccc(-c2nnnn2[C@H]2CO[C@H]3[C@@H]2OC[C@@H]3NC(=O)Nc2ccc(Oc3ccccc3)cc2)cc1,?,-8%,13µM*,4
O=C(NCCc1nc(-c2cccnc2)no1)C1NCCc2[nH]cnc21 (stereo not drawn),?,-1%,i,14
CC(=O)c1ccc(N2CCN(S(=O)(=O)c3cc(-c4noc(C)n4)ccc3C)CC2)cc1,-21%,5%,i,5
CCOc1ccccc1NC(=O)C1CCN(c2nc3ccccc3o2)CC1,.,.,i,.
CSc1ccc(-c2cccc(C(=O)NCCNC(=O)c3ccccc3C)c2)cc1,21%,2%[12.5 µM],.,3
COc1ccc(-c2nnc3ccc(NCCc4ccccc4)nn23)nc1,17%[87.6 µM],-2%[87.6 µM],i,-19
CC(C)(C)c1cnc(CSc2cnc(NC(=O)C3CCNCC3)s2)o1,1.5µM*,?,.,.
O=C(O)CCSc1ccccc1Br,.,.,i,.
CCc1noc(-c2ccn3c(CNC(=O)C4CCC4)nnc3c2)n1,14%,-1%,i,8
COCC(=O)Nc1ccc(-c2noc([C@@H]3CCCN3Cc3ncc[nH]3)n2)cn1,47%[87.6 µM],0%[87.6 µM],40µM*,6
CCOc1cc(C(=O)Nc2ncc(C)s2)ccc1OC,.,.,i,.
CNC(=O)c1cc2cc(-c3c(C)noc3C)nc(-c3cccnc3OC)c2o1,29%[87.6 µM],6%[87.6 µM],35µM*,-2
COc1ncccc1-c1nc(-c2c(C)noc2C)cc2c1cc(C)n2C,67%[87.6 µM],2%[87.6 µM],i,-8
Cc1ccc(OCC(=O)Nc2ccc3oc(-c4ccccc4)nc3c2)c(C)c1,.,.,i,.
N#Cc1cc(-n2ccnc2-c2cc3n(n2)CCCNC3)ccc1N1CCCC1,3%,5%,28µM*,52
CCN(CC)CCNC(=O)c1ccc2c(c1)n(Cc1cccc(F)c1)c(=O)c1ccnn12,?,-4%,28µM*,1
SMILES,SNCA expr inhib,SNCA viab count,KDM5B inhibitor,IP6K1 inhibitor
Cc1cccc(-c2noc([C@@H]3Cc4nc[nH]c4CN3C(=O)c3ccc(F)cc3)n2)c1,?,-8%[87.6 µM],i,-14
COc1ccccc1C(=O)Nc1ccc2oc(-c3cccc(I)c3)nc2c1,.,.,i,.
OC[C@@H]1CN(c2ccc(-c3nc(-c4cccc(C(F)(F)F)c4)no3)cn2)C[C@H]1CO,-1%,-9%,28µM*,0
COc1cccc(Nc2ccc3nnc(-c4cc(OC)ccn4)n3n2)c1,23%[87.6 µM],-24%[87.6 µM],28µM*,-23
CCOc1ccc(CNC(=O)C2CCCN(c3nn4cc(-c5ccc(F)cc5)nc4s3)C2)cc1 (stereo not drawn),81%,5%,i,1
O=C(NCc1nnc2ccc(-c3ccc(Cl)cc3)nn12)c1ccc(Cl)s1,3%,-2%,5µM*,8
CCc1c(C(=O)c2[nH]c(C)c(C(C)=O)c2C)oc2ccc(F)cc12,.,.,i,.
O=C1NCC2(CCCN(C(=O)c3cn[nH]c3-n3cnnn3)C2)O1 (stereo not drawn),-10%,1%,i,32
COc1ccc(CN2CCOC(c3cccnc3)C2)cc1Cn1cccn1 (stereo not drawn),-10%,1%,i,40
CC(C)(C)c1nc(C(=O)N2CCCC2)n2ccncc12,7%[87.6 µM],-8%[87.6 µM],100µM*,-8
Fc1cc(Nc2ncc(-c3ccccc3)c3c2OCC3)cc(N2CCOCC2)c1,-4%[87.6 µM],-6%[87.6 µM],13µM*,-10
Cc1ccc(NC(=O)c2sc3nc4c(cc3c2N)CN(C(C)C)CC4)cc1,.,.,i,.
CCC(=O)N1CCc2c(sc3ncnc(N)c23)C1,13%,5%,28µM*,2
COc1cccc(NC(=O)CCC2CCN(S(=O)(=O)c3ccccc3)CC2)c1,12%,4%,28µM*,23
O=c1cc(-c2ccncc2)oc2c(-c3ccccc3O)nccc12,-26%[87.6 µM],-19%[87.6 µM],i,-11
COc1ncccc1-c1cc(-c2cccnc2)c2cncn2c1,23%[87.6 µM],-3%[87.6 µM],35µM*,-18
Cn1c(=O)c2[nH]c(-c3cccc(O)c3)nc2n(C)c1=O,.,.,i,.
COc1ccc(-c2ncc(CN3CCCC4(C3)CN(C)C(=O)O4)cn2)cc1 (stereo not drawn),8%,-6%,14µM*,-11
CN(C)c1ncc2c(n1)C(C)(C(=O)Nc1ccc(Cl)cc1)CCC2 (stereo not drawn),-2%[87.6 µM],8%[87.6 µM],35µM*,-12
Cc1ccccc1C(=O)N1CC(CN2C(=O)c3c(c(C)nn3-c3ccccc3)C2C)C1 (stereo not drawn),.,.,.,25
COc1ccc(-c2cc3nc4c(c(=O)n3[nH]2)CN(C(=O)CC(C)C)CC4)cc1,-18%,1%,?,2
COc1cc(C2CC(=O)Nc3nc(-c4ccccc4)[nH]c(=O)c32)cc(OC)c1O (stereo not drawn),.,.,i,.
CC(Cc1cccnc1)Nc1cc(-c2ccccc2F)nc2ccnn12 (stereo not drawn),-5%,-4%,28µM*,-15
COc1ccc(NC(=O)c2ccc(-c3ncc4cnc(C5=CCOCC5)cn34)cc2)cn1,5%[87.6 µM],-13%[87.6 µM],28µM*,-18
C=CCNC(=O)c1c[nH]c2cccnc12,54%[87.6 µM],-2%[87.6 µM],126µM*,6
CC(C)(C)OC(=O)N1CC(Nc2ccccc2O)C1,130%[87.6 µM],4%[87.6 µM],100µM*,-5
N#Cc1cccc(S(=O)(=O)Nc2c(NC3CCCC3)c3ccccc3oc2=O)c1,.,.,i,.
COc1ccc(-c2cc(N3CCC(NC(=O)c4ccc5cc[nH]c5c4)CC3)n[nH]2)cc1,-26%,-13%,28µM*,24
CN1CCN(c2ccc3ncc(Nc4ccc5c(c4)OCCO5)n3n2)CC1,-23%[87.6 µM],-7%[87.6 µM],i,7
Cc1ccc(C#N)c(N2CCC(c3nnc(Cn4cncn4)n3C)CC2)n1,-31%,-2%,28µM*,-5

# Compound activity: PubChem BioAssay, National Center for Advancing Translational Sciences (NCATS)
